# TexasRed fluor: Total Fluorescence Counterscreen for Inhibitors of the Interaction of Thyroid Hormone Receptor and Steroid Receptor Coregulator 2 | TRb/SRC2 Texas Red total fluorescence interference | Potency, µM (series often up to 106 µM), for the others: top-dose fluorescence change, negative = quenching | 280,000 tested, 0.29% active | AID 1479, 2009; active = well fitted curve in either direction with a large enough effect; inconclusive = small, poorly fitted or top-dose-only effect; note: potency is the fitted concentration of half-maximal effect
#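 Human TRb ligand-binding domain at 0.6 uM with 20 nM Texas Red SRC2 peptide in Tris buffer containing 1 uM T3 and 5% DMSO, incubated with compound 5 h at ambient temperature. Total fluorescence (555/632 nm) calculated as parallel + 2 × perpendicular.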
# TRb-SRC2 inh: qHTS for Inhibitors of the Interaction of Thyroid Hormone Receptor and Steroid Receptor Coregulator 2; Thyroid hormone receptor beta (Homo sapiens), P10828; TRbeta-SRC2 peptide binding, fluorescence polarization; receptor liganded with 1 µM T3; AID 1469, 2008; Potency, µM (top dose mostly 106 µM), inactives show top-dose activity change, negative = inhibition, usual class: inhibitors; 280,000 tested, 0.065% active;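 note: potency is the fitted concentration of half-maximal effect; plate controls were bound peptide for no effect and peptide without receptor for full effect; nearly all actives have a fitted effect of over 50% in size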
# Target sequence (P10828 whole entry, looked up): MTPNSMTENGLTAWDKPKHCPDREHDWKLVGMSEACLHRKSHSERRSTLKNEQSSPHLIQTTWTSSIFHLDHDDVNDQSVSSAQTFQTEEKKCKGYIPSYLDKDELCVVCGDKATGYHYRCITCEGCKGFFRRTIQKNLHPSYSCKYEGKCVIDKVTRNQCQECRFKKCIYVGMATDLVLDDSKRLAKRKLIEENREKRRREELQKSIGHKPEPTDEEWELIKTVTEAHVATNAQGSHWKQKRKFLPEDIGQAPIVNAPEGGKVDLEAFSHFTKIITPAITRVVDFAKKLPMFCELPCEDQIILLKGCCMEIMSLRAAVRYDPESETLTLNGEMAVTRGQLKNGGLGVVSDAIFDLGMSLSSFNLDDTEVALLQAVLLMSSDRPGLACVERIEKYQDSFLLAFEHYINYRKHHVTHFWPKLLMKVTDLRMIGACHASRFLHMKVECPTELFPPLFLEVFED
#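 Assay buffer: 20 mM Tris-HCl, 100 mM NaCl, 10% glycerol, 1 mM EDTA, 0.01% NP-40, 1 mM DTT, 1 uM T3, 5% DMSO; TRb LBD 0.6 uM, Texas Red SRC2 20 nM; FP after 5 hr.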
# Tau fibril FP: qHTS for Inhibitors of Tau Fibril Formation, Fluorescence Polarization. Microtubule-associated protein tau (Homo sapiens), P10636. K18 P301L tau heparin fibrillization, Alexa594 FP, 6 h. Potency, µM (highest dose often 57.7 µM), without a hit: at the highest dose activity, negative = inhibition, actives largely listed as inhibitors. 280,000 tested, 0.39% active; note: potency is the fitted concentration of half-maximal effect; nearly all actives have a fitted effect of over 55% in size
# Target sequence (P10636 561-689 P618L limits assumed): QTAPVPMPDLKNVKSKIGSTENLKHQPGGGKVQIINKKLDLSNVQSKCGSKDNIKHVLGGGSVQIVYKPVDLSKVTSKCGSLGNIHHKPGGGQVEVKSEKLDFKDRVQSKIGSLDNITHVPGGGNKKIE
#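 Read-out: fluorescence polarization of Alexa 594-labeled tau (0.24 uM), 555 nm excitation, 632 nm emission. Mixtures held 15 uM unlabeled K18 P301L, compound and 20 uM heparin, pH 7 acetate buffer, incubated 6 hr at 37 C.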
# PNC assembly inh: High Content Assay for Compounds that inhibit the Assembly of the Perinucleolar Compartment | PC3M PTB-GFP, PNC prevalence imaging, 16 h; active compounds read low | activity change (PNC), negative = inhibition, % at 10 µM | 140,000 tested, 3.1% active | AID 2417, 2010;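 active = readout at or below -70, meaning at least 70% loss of cells showing the perinucleolar compartment, a nuclear body marking cancer cells; inconclusive = readout between -30 and a set limit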;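 note: plate controls were DMSO wells for no effect and camptothecin positive control wells for full effect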
#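 PC3M cells stably expressing PTB-GFP, 750–1000 cells/well, treated 16 h at 37 °C with compound (23 nl of library stock), in duplicate. After paraformaldehyde fixation and Hoechst stain, imaged at 20x; PNC prevalence scored by image analysis.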
# Tau ThT inhib: qHTS for Inhibitors of Tau Fibril Formation, Thioflavin T Binding; Microtubule-associated protein tau (Homo sapiens), P10636; recombinant tau K18 P301L, heparin-induced fibrillization, ThT fluorescence; Potency, µM (titrated, usually from 57.4 µM), for inactives: top-dose activity, negative = inhibition, most hits filed as inhibitors; 270,000 tested, 2.1% active; note: potency is the fitted concentration of half-maximal effect; nearly all actives have a fitted effect of over 55% in size
#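 Heparin-induced (20 uM) aggregation of recombinant human K18 P301L tau, 15 uM unlabeled with 0.24 uM labeled, pH 7 acetate buffer, 6 hr at 37 C with compound. Fibrils quantified by 30 uM ThT fluorescence after 1 hr ambient incubation.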
# Tau fluor cs: Counterscreen qHTS for Inhibitors of Tau Fibril Formation, Fluorescence Polarization. Potency, µM (doses to about 57.7 µM), inactives show top-dose activity change, negative = decrease. tau K18 P301L Alexa594 fluorescence, heparin fibrillization. 280,000 tested, 0.93% active. AID 1463, 2008; note: potency is the fitted concentration of half-maximal effect; nearly all actives have a fitted effect of over 55% in size
#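 Human tau K18 P301L (15 uM unlabeled, 0.24 uM Alexa 594-labeled) in 100 mM sodium acetate pH 7 with 20 uM heparin, 6 hr at 37 C. ThT 30 uM added, 1 hr ambient; Alexa 594 FP and total fluorescence read at 555/632 nm.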
# Active calls of the source: *; ? = inconclusive; nt = not tested or not shown; [ ] = dose if it differs, or a comment. The list is not random: actives were taken first. Their share in the collection is about 4.6%. Unless noted, calls come from the whole dose curve; as a rule, active = well fitted curve in the direction sought with a large enough effect; inconclusive = small, poorly fitted or top-dose-only effect, or another doubt; inactive = no such curve, though single readings can be large; an effect the other way counts as inactive or inconclusive. Unless noted, % is set by controls: 0 for no effect and ±100 for the full control effect.
SMILES,TexasRed fluor,TRb-SRC2 inh,Tau fibril FP,PNC assembly inh,Tau ThT inhib,Tau fluor cs
Cc1cc(N2CCN(C)CC2)nc2ccc(NC(=O)Nc3ccccc3)cc12,-2.7%,3.5%,?,nt,?,17.8µM*[quencher]
O=[N+]([O-])c1ccc(/C=C/C2=NN(c3ccccc3)C(c3ccco3)C2)o1 (stereo not drawn),20.3%,?,1.3%,nt,7.94µM*,?
O=C(c1ccccc1)N(Cc1cccnc1)C1(C(=O)Nc2ccccc2)CCCCC1,0.3%,-0.6%,8.3%,-110.0*,6.7%,7.9%
COc1ccc(-c2ccc3c(N)c(C(=O)NCc4ccc(Cl)cc4)sc3n2)cc1,-4.1%,5.3%,-4.4%,nt,-10.3%,?
CCOC(=O)c1ccc(N=Nc2c(C)c(C#N)c(O)[nH]c2=O)cc1,-1.6%,10.2%,-5.4%,nt,1.41µM*,-28.8%
COc1cccc(-c2nc(CS(=O)CC(=O)O)c(C)o2)c1 (stereo not drawn),-0.3%,-1.8%,0.0%,12.7,-17.9%,-3.2%
Cc1ccc(Nc2ncnc3c2nc2n3CCCC2)c(Br)c1,20µM*[quencher],-4.4%,6.1%,nt,6.9%,14.3%
COc1ccc(-c2nc(N=Nc3ccc(O)cc3)n[nH]2)cc1,-11.9%,-8.3%,0.9%,-2.6,2.82µM*,-20.2%
CCOC(=O)Cc1c(C)c2ccc(N(CC)CC)cc2oc1=O,-7.8%,?,?,-27.0,14.1µM*,-28.6%
CC[C@@H]1O[C@]2(C=C[C@@H]1C)C[C@H]1C[C@H](CC=C(C)[C@@H](O[C@@H]3C[C@H](OC)[C@H](O[C@@H]4C[C@H](OC)[C@H](O)[C@H](C)O4)[C@H](C)O3)[C@@H](C)C=CC=C3CO[C@@H]4[C@@H](O)C(C)=C[C@@H](C(=O)O1)[C@]34O)O2,-1.2%[53 µM],5.3%[53 µM],nt,nt,nt,nt
Cc1ccc2nc(-c3cccc(NS(C)(=O)=O)c3)cc(-c3ccccc3)c2c1,0.1µM*[quencher],-8.6%[53 µM],-1.6%,?,-1.8%,-6.7%
O=C(CSc1ccc(Cl)cc1)Nc1ccccc1Oc1ccccc1,0.9%,-2.7%,-0.3%,23.8,-1.9%,-11.0%
COc1ccc(C(=O)CCN2CCCCCC2)cc1,-1.6%,-13.3%,?,10.2,?,0.8%
CCOC(=O)CN1C(=O)S/C(=C/c2ccc(O)c([N+](=O)[O-])c2)C1=O,-4.2%,-3.0%,?,43.6,?,-16.3%
c1ccc(N2CCN(c3cnccn3)CC2)nc1,-1.5%,-8.5%,5.8%,13.5,-8.5%,2.8%
CCOC(=O)N1CCN(C(=O)Nc2cccc(Cl)c2)CC1,-1.1%,4.9%,10.9%,?,-0.3%,1.4%
COc1ccc(C(=O)NC2CCCCCC2)cc1S(=O)(=O)N1CCCc2ccccc21,1.5%,3.8%,14.3%,13.2,-15.4%,-15.4%
O=C(N/N=C/c1cccc(O)c1)c1ccc(COc2ccccc2Br)cc1,0.9%,-1.0%,1.1%,-123.8*,-1.5%,-5.6%
COC/C=C/C1=CC2=CC(=O)C(C)(OC(=O)C3CCCC3)C(=O)C2=CO1 (stereo not drawn),-2.1%,4.7%,10µM*,nt,25.1µM*,?
C(=C\c1ccccc1)/CN1CCN(c2ncnc3c2oc2ccccc23)CC1,-3.4%,-0.8%,4.7%,4.7,?,-15.2%
COc1ccc2nnc(-c3ccc(C(F)(F)F)cc3)n2n1,-6.6%,-2.7%,-1.8%,nt,-13.0%,-12.4%
Fc1cc(F)c2nc(Nc3nc4cc5c(cc4s3)OCO5)sc2c1,35.5µM*[quencher],23.9%,4.2%,19.4,?,5.01µM*[quencher]
NC(=O)C1c2ccccc2CCc2ccccc21,-2.0%,6.5%,nt,nt,nt,nt
COc1cc(NC(=S)N2CCCCC2C)c(OC)cc1Cl (stereo not drawn),-0.1%,-4.8%,-14.6%,nt,?,-16.4%
O=C(Nc1ccccc1F)c1nc(SCc2ccc(F)cc2)ncc1Cl,-0.2%,-8.8%,-16.1%,nt,-6.4%,-22.7%
SMILES,TexasRed fluor,TRb-SRC2 inh,Tau fibril FP,PNC assembly inh,Tau ThT inhib,Tau fluor cs
CCCCCCCNC(=O)c1ccc(N2CCC3(CC2)OCCO3)c([N+](=O)[O-])c1,-1.7%,-0.3%,17.1%,-119.3*,?,-13.1%
COc1cccc(-c2cnc(NCc3cc(Cl)ccc3O)n2C)c1,-3.6%,-11.3%,15.2%,11.7,?,20µM*[quencher]
COc1ccc(CCNC(=O)c2ccc(Cl)c(S(=O)(=O)N(C)c3ccccc3)c2)cc1,-2.2%,8.2%,6.0%,-88.5*,5.7%,2.0%
Cc1ccc(-c2ccc(/C=C(\C#N)C(N)=S)n2C)cc1,-4.7%,-6.9%,-2.6%,nt,1µM*,?
Cc1cccc(C)c1NC(=O)Cn1c(=O)n(CCCC(=O)NCc2ccco2)c(=O)c2sccc21,-3.2%,8.3%,-0.1%,-91.5*,-10.9%,-16.0%
O=C(NC1CCCC1)c1ccc([N+](=O)[O-])s1,-0.6%,5.1%,-3.7%,nt,-15.7%,-10.3%
CCOC(=O)c1sc2nc(-c3cccnc3)ccc2c1N,-5.5%,3.7%,9.3%,nt,?,?
O=C(C1CC(=O)N(C2CCCC2)C1)N1CCN(c2ccccc2F)CC1 (stereo not drawn),-1.0%,7.3%,-2.4%,27.2,-6.9%,-7.1%
CCOc1ccc(NC(=O)CCn2cnc3onc(-c4ccc(F)cc4)c3c2=O)cc1,-1.3%,-5.6%,?,nt,5.0%,-21.3%
Cc1csc(/C(=N\O)c2csc(C)n2)n1,3.0%,2.8%,-1.6%,-100.0*,-10.6%,-3.0%
Clc1ccc(/C(Cc2nc3ccccc3[nH]2)=N\Nc2ccccc2)cc1,1.2%,-9.2%,-7.9%,nt,?,12.6µM*[quencher]
CC(=O)CSc1nc2cc3c(cc2cc1C#N)OCCO3,-2.0%,8.6%,14.8%,nt,1.58µM*,?
CCNC(=O)Cn1c(=O)c2c(ncn2Cc2ccccc2)n(Cc2ccccc2)c1=O,-0.3%,-8.9%,-8.5%,46.6,-0.8%,0.5%
Cc1cccc(N2CCC(N3CCN(C4CCCCC4)C(CCO)C3)CC2)c1C (stereo not drawn),-14.6%,-4.8%,-56.8%,nt,10µM*,-39.0%
Cn1c(C(=O)NCc2ccccc2)cc2oc3ccccc3c21,-1.1%,-4.8%,-12.0%,-105.8*,-13.8%,-28.3%
CC(=O)Nc1ccc(Nc2nc(C)c([N+](=O)[O-])c(Nc3ccccc3)n2)cc1,-3.9%[53 µM],-2.2%[53 µM],18.2%,17.5,8.91µM*,?
CCOC(=O)c1cccc(NC(=O)CSc2nnc(C)n2Cc2ccccc2)c1,-0.2%,-4.3%,0.9%,1.5,-15.7%,-16.7%
COc1ccc(NCC(=O)Nc2ccc(C#N)cc2)cc1Cl,-0.5%,-12.7%,?,5.5,?,14.1µM*[quencher]
Cc1ccc(NC(=S)NC2CCN(Cc3ccccc3)CC2)cc1,0.1%,-6.6%,3.8%,-119.4*,-0.1%,-9.0%

# Source: PubChem BioAssay (National Center for Advancing Translational Sciences (NCATS))
